A number with no mark means an inactive call. For some of these results: Entries with a potency or affinity are not part of this list. Calls of active or inactive are those of the source. Unless noted, how the calls were made is not given here.
Key:
[1] = antimalarial activity against Dd2 strain (AID 2302;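 active means growth inhibition above 50% at the single 2 µM test dose, taken to imply half-maximal potency below 2 µM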;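 further: 0% = DMSO untreated growth and 100% = chloroquine plus artemisinin killed control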); conditions: P. falciparum Dd2 in RBCs, LDH growth readout, 72 h; at 2 µM; stronger effect = higher value
[2] = human hepatoma cell viability loss – ATP luminescence, cytotoxicity control for P. falciparum antimalarial project, primary screen (AID 2303;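 active means inhibition above 50%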;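 further: 0% = DMSO wells and 100% = digitonin-killed cells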); conditions: HepG2 viability, 24-48 h, at 10 µM, stronger effect = higher value
[3] = target: L-lactate dehydrogenase (Plasmodium falciparum (isolate CDC / Honduras)) (UniProt Q27743); assay: PfLDH activity inhibition – cell lysate, 3D7 strain, counter-screen for P. falciparum growth inhibition project (AID 2304);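 further: 0% = vehicle and 100% = reference inhibitor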; conditions: P. falciparum 3D7 crude extract, LDH APAD/NBT absorbance; at 2 µM; stronger effect = higher value
Sequence of L-lactate dehydrogenase (Plasmodium falciparum (isolate CDC / Honduras)) (Q27743 whole entry, looked up): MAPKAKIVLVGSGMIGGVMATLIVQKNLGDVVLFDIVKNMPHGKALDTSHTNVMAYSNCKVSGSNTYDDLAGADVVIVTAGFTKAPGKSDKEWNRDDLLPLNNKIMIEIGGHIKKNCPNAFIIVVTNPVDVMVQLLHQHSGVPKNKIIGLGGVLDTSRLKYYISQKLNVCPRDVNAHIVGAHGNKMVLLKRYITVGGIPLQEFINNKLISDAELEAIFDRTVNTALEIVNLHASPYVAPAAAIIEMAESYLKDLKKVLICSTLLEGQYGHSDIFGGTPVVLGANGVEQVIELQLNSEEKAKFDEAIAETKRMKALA

[4] = inhibition of 3D7 malaria parasite growth – strain 3D7 (AID 2306);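 further: 0% = DMSO wells and 100% = chloroquine plus artemisinin control wells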; conditions: P. falciparum 3D7 erythrocytic growth, LDH absorbance, 72 h; at 2 µM; stronger effect = higher value
[5] = target: Calcium-dependent protein kinase 1 (Plasmodium falciparum (isolate 3D7)) (UniProt P62344); assay: PfCDPK1 kinase inhibitors, biochemical, TCAMS library (AID 1159585; cut-off not given, nearly all actives have IC50 up to about 0.98 µM;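 further: inhibitors leave more ATP so luminescence rises with inhibition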); conditions: recombinant PfCDPK1, Kinase-Glo ATP depletion luminescence
Sequence of Calcium-dependent protein kinase 1 (Plasmodium falciparum (isolate 3D7)) (P62344 whole entry, looked up): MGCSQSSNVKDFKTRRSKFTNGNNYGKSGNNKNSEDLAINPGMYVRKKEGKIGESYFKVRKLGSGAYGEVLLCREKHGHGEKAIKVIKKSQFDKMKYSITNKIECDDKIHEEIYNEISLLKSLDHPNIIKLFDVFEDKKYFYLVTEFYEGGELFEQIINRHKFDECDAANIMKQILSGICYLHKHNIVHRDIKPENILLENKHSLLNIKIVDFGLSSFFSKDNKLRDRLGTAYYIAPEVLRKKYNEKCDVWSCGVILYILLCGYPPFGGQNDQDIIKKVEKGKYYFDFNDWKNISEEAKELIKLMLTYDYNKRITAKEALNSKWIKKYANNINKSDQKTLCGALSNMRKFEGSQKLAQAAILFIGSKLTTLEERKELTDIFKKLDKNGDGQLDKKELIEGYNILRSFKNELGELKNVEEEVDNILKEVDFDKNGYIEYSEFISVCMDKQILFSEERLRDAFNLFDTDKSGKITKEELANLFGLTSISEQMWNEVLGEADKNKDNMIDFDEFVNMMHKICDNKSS

[6] = target: Plasmodium falciparum protein kinase 6 (PK6, PF3D7_1337100) (UniProt Q8IDW1); assay: PfPK6 kinase inhibitors, biochemical, TCAMS library (AID 1159586); conditions: recombinant PfPK6, Kinase-Glo ATP depletion luminescence
Sequence of Plasmodium falciparum protein kinase 6 (PK6, PF3D7_1337100) (Q8IDW1 1-305): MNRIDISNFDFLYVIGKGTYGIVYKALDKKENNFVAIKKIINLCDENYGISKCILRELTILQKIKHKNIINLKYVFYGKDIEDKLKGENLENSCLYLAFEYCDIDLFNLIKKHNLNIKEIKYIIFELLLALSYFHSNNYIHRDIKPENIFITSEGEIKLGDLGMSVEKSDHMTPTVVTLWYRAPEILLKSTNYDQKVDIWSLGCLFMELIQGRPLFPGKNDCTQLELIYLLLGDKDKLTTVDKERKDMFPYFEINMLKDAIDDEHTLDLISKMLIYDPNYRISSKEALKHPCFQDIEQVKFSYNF

[7] = target: Protein kinase 7 (PK7), Plasmodium falciparum 3D7 (PF3D7_0213400) (UniProt Q7YTF7); assay: inhibition of Plasmodium PK7 catalytic activity – biochemical, TCAMS antimalarial set, Kinase-Glo luminescence (AID 1159587); conditions: recombinant PfPK7, Kinase-Glo ATP depletion luminescence
Sequence of Protein kinase 7 (PK7), Plasmodium falciparum 3D7 (PF3D7_0213400) (Q7YTF7 1-343): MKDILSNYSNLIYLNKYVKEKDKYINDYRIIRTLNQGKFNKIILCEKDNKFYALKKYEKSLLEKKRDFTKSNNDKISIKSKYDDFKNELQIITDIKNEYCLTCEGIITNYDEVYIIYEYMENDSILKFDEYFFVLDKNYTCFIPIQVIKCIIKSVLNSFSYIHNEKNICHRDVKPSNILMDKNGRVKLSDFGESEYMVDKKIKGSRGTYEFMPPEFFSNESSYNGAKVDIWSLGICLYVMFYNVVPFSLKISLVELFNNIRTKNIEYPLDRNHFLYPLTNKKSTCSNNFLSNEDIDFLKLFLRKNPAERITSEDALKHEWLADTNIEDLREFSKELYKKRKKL

[8] = target: Calcium-dependent protein kinase 4 (Plasmodium falciparum (isolate 3D7)) (UniProt Q8IBS5); assay: PfCDPK4 kinase inhibitors, biochemical, TCAMS library (AID 1159588; cut-off not given, nearly all actives have IC50 up to about 0.91 µM); conditions: recombinant PfCDPK4, Kinase-Glo ATP depletion luminescence
Sequence of Calcium-dependent protein kinase 4 (Plasmodium falciparum (isolate 3D7)) (Q8IBS5 whole entry, looked up): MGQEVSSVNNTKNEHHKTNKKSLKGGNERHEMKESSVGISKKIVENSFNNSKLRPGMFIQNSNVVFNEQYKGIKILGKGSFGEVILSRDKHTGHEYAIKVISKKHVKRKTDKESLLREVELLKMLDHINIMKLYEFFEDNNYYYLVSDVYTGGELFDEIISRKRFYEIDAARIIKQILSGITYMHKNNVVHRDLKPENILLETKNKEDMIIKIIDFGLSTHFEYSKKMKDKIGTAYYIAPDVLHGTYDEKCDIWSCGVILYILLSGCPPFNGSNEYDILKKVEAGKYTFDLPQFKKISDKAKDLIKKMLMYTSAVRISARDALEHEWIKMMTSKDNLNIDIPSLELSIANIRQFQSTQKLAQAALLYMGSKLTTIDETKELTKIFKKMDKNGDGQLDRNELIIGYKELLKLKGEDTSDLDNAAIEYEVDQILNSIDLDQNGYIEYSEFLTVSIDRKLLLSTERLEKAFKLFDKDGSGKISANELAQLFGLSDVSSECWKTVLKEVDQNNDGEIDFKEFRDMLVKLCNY

SMILES	growth inhibition [1]	inhibition [2]	inhibition [3]	growth inhibition [4]	outcome [5]	outcome [6]	outcome [7]	outcome [8]
CCOC(=O)CC[C@H](NC(=O)c1ccc(NS(=O)(=O)c2ccc(-c3cnc(N)[nH]c3=O)cc2)cc1)C(=O)OCC	2%	5%	4%	95% (active)	inactive	inactive	inactive	inactive
O=C(N[C@@H](Cc1ccccc1)C(=O)NCc1cccc(C(F)(F)F)c1)c1ccc(O)c(-c2ccc(Cl)c(Cl)c2)c1	97% (active)	-13%	-1%	96% (active)	inactive	inactive	inactive	inactive
CCCC(=O)c1cnc2c(I)cccc2c1Nc1ccccc1C	26%	7%	4%	90% (active)	inactive	inactive	inactive	inactive
CCc1cccc2c(C#N)cn(CC(=O)Nc3ccc(OC)cc3)c12	76% (active)	-13%	-3%	97% (active)	inactive	inactive	inactive	inactive
Cc1cccc2[nH]c(-c3ccc(-c4ccc(CN5CCN(c6ccc(C#N)cn6)CC5)cc4)s3)nc12	44%	10%	2%	98% (active)	inactive	inactive	inactive	inactive
Cc1cc(NC(=O)c2cccs2)ccc1OC1CCN(Cc2ccc(C#N)cc2)C1 (stereo not drawn)	61% (active)	13%	-2%	82% (active)	inactive	inactive	inactive	inactive
COc1cccc2c(NCc3ccccc3)nc(NCCCN3CCCCC3C)nc12 (stereo not drawn)	2%	20%	2%	90% (active)	inactive	inactive	inactive	inactive
O=C(NCCCCCN1CCC(c2c[nH]c3ccccc23)CC1)Nc1ccc(I)c(Cl)c1	5%	88% (active)	3%	99% (active)	inactive	inactive	inactive	inactive
Cc1cc(N2C(N)=NC(N)=NC2(C)C)ccc1Cl	-2%	66% (active)	-5%	95% (active)	inactive	inactive	inactive	inactive
O=C(NC12CC3CC(CC(C3)C1)C2)C(=O)c1c[nH]c2ccccc12	2%	16%	3%	97% (active)	inactive	inactive	inactive	inactive
Cc1nnsc1C(=O)Nc1cccc(-c2cccc(-c3nc4c(C)cccc4[nH]3)c2)c1	80% (active)	22%	4%	99% (active)	inactive	inactive	inactive	inactive
COc1cc(F)c2ncc(Cl)c(CCN3CCC(NCc4ccc5c(n4)NC(=O)CS5)CC3)c2c1	41%	18%	3%	99% (active)	inactive	inactive	inactive	inactive
COc1cc2nc(N3CCC(CNC(=O)c4cc(Br)c(Br)s4)CC3)nc(N)c2cc1OC	97% (active)	22%	2%	101% (active)	inactive	inactive	inactive	inactive
CN1CCN(c2cc(-c3cccnc3)nc(-c3ccncc3)n2)CC1	89% (active)	11%	1%	100% (active)	inactive	inactive	inactive	inactive
CC(C)(C)c1cc(C(=O)N2CCN(c3cnccn3)CC2)n(Cc2ccccc2)n1	33%	-1%	-4%	92% (active)	inactive	inactive	inactive	inactive
Fc1cccc(COc2ccc(Nc3ncnc4sc(C#CC5CCCCN5)cc34)cc2Cl)c1 (stereo not drawn)	100% (active)	30%	3%	101% (active)	inactive	inactive	inactive	inactive
COc1ccc(CNCc2ccccc2)cc1-c1ccc(S(=O)(=O)NCCN2CCCC2)c(C)c1	50% (active)	33%	3%	99% (active)	inactive	inactive	inactive	inactive
Cc1ccc2nc3sc(C(=O)NCCCN4CCC(N5CCCCC5)CC4)cc3cc2c1	71% (active)	11%	-5%	103% (active)	inactive	inactive	inactive	inactive
NC(=NCCc1ccc(Cl)cc1)c1ccc(Cl)c(Cl)c1	42%	43%	-1%	100% (active)	inactive	inactive	inactive	inactive
CCN1CCC(N(Cc2ccc(-c3ccc(C(F)(F)F)cc3)cc2)C(=O)Cn2c(CCc3cccc(F)c3F)cc(=O)c3ccc(OCc4ccccc4)cc32)CC1	86% (active)	60% (active)	3%	102% (active)	inactive	inactive	inactive	inactive
Cc1ccc2[nH]c3c(NCCCN(C)C)ncnc3c2c1	-2%	1%	-4%	99% (active)	inactive	inactive	inactive	inactive

SMILES	growth inhibition [1]	inhibition [2]	inhibition [3]	growth inhibition [4]	outcome [5]	outcome [6]	outcome [7]	outcome [8]
Nc1c2ccccc2nc2cc(Cl)ccc12	86% (active)	24%	-3%	103% (active)	inactive	inactive	inactive	inactive
COc1cc(CNc2ncc(-c3ccsc3)c(-c3nccs3)n2)cc(OC)c1	82% (active)	3%	-3%	86% (active)	inactive	inactive	inactive	inactive
O=C(Nc1ccc2c(c1)CCN(C1CCC1)CC2)c1cn(-c2ccccc2)nc1-c1ccccc1	10%	38%	3%	103% (active)	inactive	inactive	inactive	inactive
CCN(CCCN1CCCCC1)c1cc(C)nc(Nc2cccc(C(F)(F)F)c2C)n1	37%	57% (active)	-2%	99% (active)	inactive	inactive	inactive	inactive
COc1ccc2nccc(N3CCC(CCNCc4cc5c(cn4)OCCO5)CC3)c2n1	101% (active)	18%	7%	100% (active)	inactive	inactive	inactive	inactive
C[C@@H]([C@@H](CCCCc1ccccc1)C(=O)N[C@H](C(=O)Nc1cccnc1)C(C)(C)C)N(O)C=O	98% (active)	0%	0%	98% (active)	inactive	inactive	inactive	inactive
Cc1cnc(-c2cccc(C(=O)NC3CCC(CCN4CCc5ccc(C#N)cc5CC4)CC3)c2)[nH]1 (stereo not drawn)	69% (active)	23%	1%	100% (active)	inactive	inactive	inactive	inactive
CCCC(C)NC(=O)[C@H](CC1CCCCC1)NC(=O)c1ccc(O)c(-c2cccc(C(F)(F)F)c2)c1 (stereo partly drawn)	98% (active)	-5%	5%	100% (active)	inactive	inactive	inactive	inactive
CN(C)CCCOc1ccc(CCNCc2cccc(Oc3ccc(Cl)cc3)c2)cc1	26%	57% (active)	-4%	94% (active)	inactive	inactive	inactive	inactive
c1csc(-c2nc(N3CCCC3)ncc2-c2ccsc2)n1	75% (active)	1%	3%	89% (active)	inactive	inactive	inactive	inactive
CC(C)(C)c1ccc2nccc(Nc3cccc(O)c3)c2c1	100% (active)	8%	0%	99% (active)	inactive	inactive	inactive	inactive
CN1C[C@@H](c2ccccc2)c2cc(O)c(CN3CCCCC3)cc2C[C@H]1Cc1ccccc1	99% (active)	-6%	-8%	99% (active)	inactive	inactive	inactive	inactive
COc1cc(Nc2ncc3c(C)nc(-c4cccc(Nc5ccc(CN6CCS(=O)(=O)CC6)cc5)c4)n3n2)cc(OC)c1OC	79% (active)	2%	2%	90% (active)	inactive	inactive	inactive	inactive
Cn1cc(C2CCN(CCCCNC(=O)c3ccc(C(=O)Nc4ccc(C#N)cc4)cc3)CC2)c2ccccc21	58% (active)	16%	-4%	100% (active)	inactive	inactive	inactive	inactive
CO/C(=C\C=C\c1cc2cc(Cl)c(Cl)cc2[nH]1)C(=O)NCCCNC12CC3CC(CC(C3)C1)C2	76% (active)	29%	-2%	99% (active)	inactive	inactive	inactive	inactive
Cc1cc(CNCCCCCCNCc2ccc(-c3ccccc3)cc2)ccc1O	-2%	90% (active)	-3%	98% (active)	inactive	inactive	inactive	inactive
Cc1[nH]c(C)c(-c2ccc(OCc3ccccc3C(F)(F)F)nc2)c(=O)c1Br	97% (active)	35%	-6%	98% (active)	inactive	inactive	inactive	inactive
Cc1[nH]c(C)c(-c2ccc(OCc3cc(C(F)(F)F)cc(C(F)(F)F)c3)nc2)c(=O)c1Cl	96% (active)	19%	-1%	98% (active)	inactive	inactive	inactive	inactive
O=C(Nc1cccc(-c2cccc(-c3nc4ccccc4[nH]3)c2)c1)c1ccoc1	36%	19%	5%	85% (active)	inactive	inactive	inactive	inactive
O=C(Nc1ccc(OC2CCN(Cc3ccc(F)cc3)C2)c(Cl)c1)c1ccsc1 (stereo not drawn)	95% (active)	26%	-3%	98% (active)	inactive	inactive	inactive	inactive

Reference: PubChem BioAssay
